Bioassay records from PubChem BioAssay.
Compounds with a hit are over-represented: about 6.2% of the library has one in this group of screens.
LASV entry inh = inhibitors of Lassa virus binding or cell entry; Lassa virus pseudotype entry inhibition, cell reporter; Potency, µM (titrated, usually from 37.9 µM), inactives show at the highest dose activity change, negative = inhibition, most hits filed as inhibitors; 300,000 tested, 1.2% active; AID 540256; calls by dose curve; tested in HEK293 cells; note: potency is the fitted concentration of half-maximal effect; nearly all actives have a fitted effect of over 50% in size
FMDV antiviral = antivirals against foot and mouth disease virus. Potency, µM (series often up to 57.9 µM), without a hit: at the highest dose activity change, negative = inhibition, actives largely listed as inhibitors. 410,000 tested, 1.2% active. FMDV antiviral cell-based qHTS. AID 1159524; calls by dose curve; tested in HEK293T cells; note: read-out not given here; potency is the fitted concentration of half-maximal effect; nearly all actives have a fitted effect of over 45% in size
HCMV inh = human cytomegalovirus inhibition | HFF cells, HCMV-luciferase reporter, 72 h; stronger effect = lower value | activity change, negative = inhibition, % at 57.5 µM | 410,000 tested, 4.5% active; in the data active = activity change below about -60%; inconclusive = no clear call, values can overlap the other calls; inactive = above about -39%
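Two compound doses tested in HFFs infected with HCMV-luciferase, MOI 1 PFU/cell, 72 h at 37C. Lysate luminescence read with OneGlo; data normalized against buffer-only and 10uM Salinomycin inhibitor controls.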
MARV entry inh = inhibitors of Marburg virus binding or cell entry; Marburg virus pseudotyped entry inhibition, cell reporter; AID 540276; 300,000 tested, 1.8% active; Potency, µM (doses to about 37.8 µM), inactives show at the top dose activity change, negative = inhibition, hits mostly inhibitors; calls by dose curve; tested in HEK293 cells; note: potency is the fitted concentration of half-maximal effect
* marks the source's active call; other numbers are inactive results; [ ] = another dose, or the depositor's remark. % is set by controls: 0 for no effect and ±100 for the full control effect.

O=C(NC(=S)N1CCN(CCO)CC1)C12CC3CC(CC(C3)C1)C2 was read as LASV entry inh 23%[46.1 µM], FMDV antiviral -12%, HCMV inh -73* and MARV entry inh inconclusive.
`COc1cccc(NC(=O)C2CCN(S(=O)(=O)c3cc(-c4noc(C)n4)ccc3C)CC2)c1` gave LASV entry inh inconclusive, FMDV antiviral inconclusive and HCMV inh -72*.
For CC(C)(C)c1ccc(-c2nc(NCc3cccnc3)c3ccccc3n2)cc1 the results were LASV entry inh inconclusive, FMDV antiviral 17%, HCMV inh -72* and MARV entry inh inconclusive.
COc1ccccc1C1NC(=O)NC(C)=C1C(=O)OCc1ccccc1 (configuration not stated) was read as LASV entry inh inconclusive, FMDV antiviral inconclusive, HCMV inh 6 and MARV entry inh inconclusive.
`CCCCCCN(C(=O)CCCCCN1C(=O)NC(c2cccc([N+](=O)[O-])c2)C(C(=O)OCc2ccccc2)=C1C)C(C(=O)NCCCC)c1ccc(OCC(=O)OC)c(C(=O)OC)c1` (configuration not stated) gave HCMV inh -74*.
Cc1cccc(N2C(S)=C(C#N)C(=O)NC2c2ccco2)c1 (configuration not stated) was read as LASV entry inh 9%[46.1 µM], FMDV antiviral -4%, HCMV inh -68* and MARV entry inh inconclusive.
Screening CCSCc1nnc(SCC(=O)Nc2cccc(C(C)=O)c2)n1C returned LASV entry inh 7%, FMDV antiviral -16%, HCMV inh -31 and MARV entry inh inconclusive.
Screening COc1cc(OC)c(NC(=O)c2cc3ccccc3cc2O)cc1Cl returned LASV entry inh inconclusive, FMDV antiviral -17%, HCMV inh -81* and MARV entry inh inconclusive.
`Cc1cc(Br)cc(C)c1NC(=O)c1ccccc1[N+](=O)[O-]` gave LASV entry inh -7%, FMDV antiviral -15%, HCMV inh inconclusive and MARV entry inh inconclusive.
`O=C(NCCC1=CCCCC1)c1ccc2c(c1)N(Cc1cccc(Cl)c1)C(=O)c1ccccc1S2=O` (configuration not stated) gave LASV entry inh -27%[46.1 µM], FMDV antiviral 11% and HCMV inh -63*.
For O=C(NC1=C(NC2CCS(=O)(=O)C2)C(=O)c2ccccc2C1=O)c1ccccc1 (configuration not stated) the results were FMDV antiviral inconclusive and HCMV inh -99*.
`C=CCn1c(SCC(=O)c2[nH]c(C)c(C(=O)OCC)c2C)nc2scc(-c3ccc(OC)c(OC)c3)c2c1=O` gave LASV entry inh -25%, FMDV antiviral inconclusive, HCMV inh -100* and MARV entry inh inconclusive.
CC1CC1c1ccc(/C=C(\C#N)C(=O)Nc2ccc(Cl)cc2Cl)o1 (configuration not stated) was read as LASV entry inh -6%, FMDV antiviral 18%, HCMV inh -64* and MARV entry inh inconclusive.
For CCN(CCC#N)c1ccc(/C=N/Nc2nc(C)cc(=O)[nH]2)c(C)c1 the results were LASV entry inh 12%[46.1 µM], FMDV antiviral -1%, HCMV inh -2 and MARV entry inh 13%[46.1 µM].
Cc1cc(C)n2c(SCC(=O)NCc3ccc4c(c3)OCO4)nnc2n1 was read as FMDV antiviral -10% and HCMV inh -25.
`CC(=O)c1cccc(NC(=O)c2cccc(S(=O)(=O)N(C)C)c2)c1` gave LASV entry inh -26%, FMDV antiviral -20%, HCMV inh -16 and MARV entry inh 28%.
For O=C(NCCSc1ccccc1)c1ccccc1F the results were FMDV antiviral 61% and HCMV inh 54.
For CCCc1ccc(Oc2cn[nH]c2-c2ccc(O)c(C)c2O)cc1 the results were LASV entry inh -24%, HCMV inh -61* and MARV entry inh inconclusive.
O=C(c1ccco1)N1CCN(C(=O)C2CCN(S(=O)(=O)c3cccs3)CC2)CC1 was read as LASV entry inh 22%, FMDV antiviral -6%, HCMV inh 20 and MARV entry inh 2%.
Screening CCc1ccccc1NC(=O)C1c2ccccc2Oc2ccccc21 returned LASV entry inh 0%, FMDV antiviral -4%, HCMV inh inconclusive and MARV entry inh -6%.
CCSc1ncc(Cl)c(C(=O)Nc2ccccc2OC)n1 was read as FMDV antiviral -13% and HCMV inh 56.
`CC(=O)NC(c1ccccc1)c1nc(-c2cncnc2)cs1` (configuration not stated) gave FMDV antiviral 0% and HCMV inh -15.
For COc1ccc(NC(=O)CN2C(=O)C(C)Oc3ccc(C)cc32)cc1 (configuration not stated) the results were LASV entry inh inconclusive, FMDV antiviral -19%, HCMV inh 4 and MARV entry inh -30%.
Screening CN(Cc1ccco1)c1nc(-c2cccnc2)nc2ccccc12 returned FMDV antiviral -7%.
O=S(=O)(c1ccc(Oc2ccc(Br)cc2)cc1)N1CCOCC1 was read as LASV entry inh inconclusive, FMDV antiviral inconclusive, HCMV inh -73* and MARV entry inh inconclusive.
COc1ccccc1/C=C/CN1CCCC(CCC(=O)NCc2ccc(F)c(F)c2)C1 (configuration not stated) was read as LASV entry inh -16%[46.1 µM], FMDV antiviral -9%, HCMV inh inconclusive and MARV entry inh inconclusive.
